# Compound activity: PubChem BioAssay, National Center for Advancing Translational Sciences (NCATS)
# Tau fibril ThT = blocks human tau fibril formation measured by thioflavin T. P10636. recombinant tau K18 P301L, heparin-induced fibrillization, ThT fluorescence. Potency, µM (series often up to 57.4 µM), inactives show top-dose activity, negative = inhibition, hits mostly inhibitors. actives 2.1% (n = 270,000); note: nearly all actives have a fitted effect of over 55% in size
# Target sequence (P10636 561-689 P618L limits assumed): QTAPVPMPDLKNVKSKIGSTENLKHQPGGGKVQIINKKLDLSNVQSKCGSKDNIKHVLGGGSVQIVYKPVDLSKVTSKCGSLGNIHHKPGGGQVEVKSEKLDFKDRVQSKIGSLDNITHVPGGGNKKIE
#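 Heparin-induced fibrillization of the P301L-mutant K18 repeat-domain fragment of human tau was followed by ThT binding in quantitative high-throughput format.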
# Tau fluor counter = counter-screen for tau fibril formation inhibitors; Potency, µM (titrated, usually from 57.7 µM), for the others: at the top dose activity change, negative = decrease; actives 0.93% (n = 280,000); tau K18 P301L Alexa594 fluorescence, heparin fibrillization; AID 1463; note: nearly all actives have a fitted effect of over 55% in size
#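 Human tau K18 P301L (15 uM unlabeled, 0.24 uM Alexa 594-labeled) in 100 mM sodium acetate pH 7 with 20 uM heparin, 6 hr at 37 C. ThT 30 uM added, 1 hr ambient; Alexa 594 FP and total fluorescence read at 555/632 nm.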
# RGS12 GoLoco inh = inhibitors of human Gai1-RGS12 GoLoco interaction (red fluorophore); Gai1:RGS12 GoLoco peptide FP, rhodamine, 10 min; actives 0.44% (n = 230,000); Potency, µM (doses to about 61.6 µM), inactives show top-dose activity, negative = inhibition, most hits filed as inhibitors; P63096; active = well fitted inhibition curve with a large enough effect, not every such curve was filed as active; inactive = no such curve, though single readings can be large or run the other way; note: nearly all actives have a fitted effect of over 30% in size
# Target sequence (P63096 whole entry, looked up): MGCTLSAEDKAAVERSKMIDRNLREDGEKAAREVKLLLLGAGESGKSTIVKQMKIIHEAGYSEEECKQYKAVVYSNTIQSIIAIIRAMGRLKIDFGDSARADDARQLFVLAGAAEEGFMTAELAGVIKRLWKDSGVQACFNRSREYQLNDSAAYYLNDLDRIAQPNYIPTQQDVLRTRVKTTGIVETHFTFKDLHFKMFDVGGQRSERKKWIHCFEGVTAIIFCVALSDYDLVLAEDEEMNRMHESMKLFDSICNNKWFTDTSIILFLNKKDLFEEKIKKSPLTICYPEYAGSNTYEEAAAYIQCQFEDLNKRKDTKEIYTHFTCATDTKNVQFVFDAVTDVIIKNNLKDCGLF
# KDM4E inh = blocks human JMJD2E demethylase activity | B2RXH2 | actives 1.6% (n = 230,000) | AID 2147 | JMJD2E catalytic domain, FDH-coupled NADH fluorescence (FDH is formaldehyde dehydrogenase) | Potency, µM (highest dose often 57.1 µM), for inactives: top-dose activity change, negative = inhibition, actives largely listed as inhibitors; active = well fitted inhibition curve with a large enough effect, not every such curve was filed as active; inconclusive = small, poorly fitted or top-dose-only effect, or another doubt; inactive = no such curve, though single readings can be large or run the other way;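 note: 0% = wells with enzyme and -100% = buffer wells without enzyme; nearly all actives have a fitted effect of over 50% in size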
# Tau FP inhib = inhibitors of human tau fibril formation; actives 0.39% (n = 280,000); P10636; AID 1468; K18 P301L tau heparin fibrillization, Alexa594 FP, 6 h; Potency, µM (doses to about 57.7 µM), without a hit: at the top dose activity, negative = inhibition, most hits filed as inhibitors; note: nearly all actives have a fitted effect of over 55% in size
#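 Human tau K18 […] P301L fragment, 15 uM unlabeled plus 0.24 uM Alexa 594-labeled tau (final), with compound and 20 uM heparin in 100 mM sodium acetate pH 7; 6 hr at 37 C, then Alexa 594 FP read.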
# * hit, by the source's call; u = inconclusive; x = no result shown; ! = not confirmed by another sample; [ ] = another dose, or the depositor's remark. Most compounds without a hit are left out; they make up all but 3.4% or so of the library. Unless noted, calls come from the whole dose curve; as a rule, active = well fitted curve in the direction sought with a large enough effect; inconclusive = small, poorly fitted or top-dose-only effect, or another doubt; inactive = no such curve, though single readings can be large; an effect the other way counts as inactive or inconclusive. Unless noted, % is set by controls: 0 for no effect and ±100 for the full control effect; potency is the fitted concentration of half-maximal effect.
SMILES,Tau fibril ThT,Tau fluor counter,RGS12 GoLoco inh,KDM4E inh,Tau FP inhib
CCOC(=O)c1c(N)sc(C(N)=O)c1C,-8%,1%,12%,5%,-3%
O=C(NCCc1c[nH]c2ccccc12)C1CCC(Cn2c(=S)[nH]c3ccccc3c2=O)CC1 (centres undefined),u,4µM*[quencher],10%,0%,0%
C/C(O)=C(\N=Nc1cc(C)ccc1O)C(N)=O,10µM*,u,5%,-5%,13%
COc1ccc2c(c1)C(=NNC(=O)c1ccccn1)c1cc(OC)ccc1-2,u,-10%,11%,-1%,-8%
CCc1ccc2c(c1)/C(=C/C(=O)c1cccs1)C(=O)N2,u,-28%,4%,0%,7%
Cc1ccc(Nc2c(-c3ccncc3)nc3ccc(C)cn23)cc1,u,-28%,x,x,14%
O=c1c(O)c(-c2ccc(O)c(O)c2)oc2c(OC3OC(CO)C(O)C(O)C3O)c(O)cc(O)c12 (centres undefined),14µM*,-28%,-6%,2%,u
CC1=C(C#N)C(=O)N(C2CCS(=O)(=O)C2)C(=O)/C1=C\c1ccc(C)o1 (centres undefined),22µM*,u,40%,u,u
CN(C)[C@H]1C(=O)C(C(=O)NCN2CCCC2)=C(O)[C@]2(O)C(=O)C3=C(O)c4c(O)cccc4[C@@](C)(O)[C@H]3C[C@@H]12,x,x,-18%[21.6 µM],11µM*,x
COc1ccc(C(=O)/C=C/Nc2ccc([N+](=O)[O-])cc2)cc1,u,-11%,-1%,6%,-2%
CC1=C(C(=O)OC(C)C)C2(O)C(=O)c3ccccc3C2(O)N1 (centres undefined),7.1µM*,-23%,-5%,u,u
CCOc1ccc(NC(=O)CC2Nc3cccc4cccc(c34)NC2=O)cc1 (centres undefined),14µM*,16µM*[quencher],x,x,4%
Cc1ccc(N=Cc2ccc(N(C)C)cc2)cc1,-11%,-10%,15%,-6%,6%
CC1(C)CC(=O)c2cc(-c3nc(-c4ccccc4)cs3)c(=O)[nH]c2C1,4%,-8%,x,x,0%
CCOC(=O)c1ccc(NC(=O)CC2C(=O)N(c3ccc(F)cc3)C(=O)N2Cc2cccnc2)cc1 (centres undefined),-1%,-16%,x,x,1%
COc1ccc(-n2c(C)cc(/C=C/c3nc(O)c([N+](=O)[O-])c(=O)[nH]3)c2C)cc1,16µM*,-7%,16%,3%,2%
CC(C)=N[C@H](C(=O)O)C(C)(C)S,x,x,-34%[14.2 µM],x,x
C/C(=N\NC(=O)c1ccc(N/N=C(\C)c2ccc(O)cc2)cc1)c1ccc(O)cc1,3.2µM*,16µM*[quencher],7%,u,u
COc1c(O)c(O)cc2c1oc1c3cc(C)ccc3oc(=O)c21,8.9µM*,10µM*[quencher],-17%,20µM*,u
Nc1ncc([N+](=O)[O-])c(Oc2ccccc2F)n1,u,-26%,-3%,1%,5%
COc1cccc(/C=N/Nc2cc(Cl)nc(C)n2)c1O,u,-18%,7%,u,2%
C#CCOCCOCCOCCNc1nc(N2CCN(C(=O)[C@H](CCCCN)n3cc(C(N)CO)nn3)CC2)nc(N2CCN(C(=O)[C@H](CCC(=O)O)n3cc(C(N)CC(C)C)nn3)CC2)n1 (some centres undefined),1%,4%,-3%,20µM*,-13%
CCOC(=O)c1ccc2c(c1)[n+](CC)c(C)n2-c1ccccc1,1%,5%,10%,u,0%
CCOc1ccc(NC(=O)c2c(NCc3sccc3C)sc3c2CCCCC3)cc1,14µM*,u,x,x,u
CCOC(=O)c1c(C)[nH]c(N=Nc2ccc(OC)cc2)c1C,x,3.2µM*[quencher],0%,-16%,u
SMILES,Tau fibril ThT,Tau fluor counter,RGS12 GoLoco inh,KDM4E inh,Tau FP inhib
CCOc1cccc(/C=N/NC(=S)Nc2cc(S(=O)(=O)N3CCOCC3)ccc2N2CCOCC2)c1O,-13%,u,8%,32µM*,u
CC1=CC(=O)c2c(O)ccc(O)c2C1=O,u,u,25µM*,u,u
OC[C@@H]1[C@@H](c2ccc(F)cc2)C(c2ccccc2)=NN1c1ccccc1,u,16µM*[quencher],0%[88.7 µM],x,13%[81.3 µM]
CN(C)c1cc2c(cc1NC(=O)c1ccc(F)cc1)n(C)c(=O)n2C,u,-30%,x,x,-6%
Cc1cccc(NC(=O)c2ccc(-n3cccn3)c([N+](=O)[O-])c2)c1,6.3µM*,u,x,-5%,0%
O=C(O)c1cccc(N2C(=O)/C(=C/c3ccc([N+](=O)[O-])cc3)C=C2c2ccccc2)c1,6.3µM*,u,125%,-23%,-9%
CCOC(=O)c1c(C)[nH]c(C)c1S(=O)(=O)N1CCC(C(=O)Nc2ccccc2CC)CC1,1%,-10%,x,x,-9%
O=C(Nc1cccc(C(F)(F)F)c1)Nc1ccc(N2CCCC2)c(S(=O)(=O)Nc2ccccc2Cl)c1,u,2.5µM*[quencher],2%,u,u
O=C(Nc1nc(-c2ccccn2)cs1)c1ccc([N+](=O)[O-])o1,13µM*,u,-13%,u,u
COc1cc(-c2nc(SCC(=O)Nc3ccc(C)cc3)c(-c3ccc(F)cc3)[nH]2)cc(OC)c1OC,-17%,4.5µM*[quencher],x,x,1%
CCOC(=O)C1CCCN(C(=O)Cn2cnc3c2c(=O)n(C)c(=O)n3C)C1 (centres undefined),-7%,5%,-6%,2%,4%
COC(=O)C1CCN(Cc2ccc(OCCCN3CCN(c4ccc([N+](=O)[O-])cc4)CC3)cc2)CC1,4µM*,-8%,1%,-2%,8%
CCOc1ccccc1NC(=O)CN1C(=O)COc2ccc(S(=O)(=O)N3CCCCC3)cc21,-2%,-10%,x,x,3%
Cc1cc2ccccc2n1CCNC(=O)c1ccc(Br)o1,u,-13%,22µM*,-23%,-15%
CCc1ccc[n+](-c2[nH]c(=O)sc2/C=N/NC([S-])=Nc2ccccc2)c1,25µM*,-25%,x,3.5µM*,u
COc1cc(Cl)c(C)cc1NC(=O)CCCN1C(=O)C(c2ccccc2)Oc2cccnc21 (centres undefined),-10%,-22%,x,x,7%
Cc1ccc(C)c(Cn2c(C3CC(=O)N(c4ccccc4C)C3)nc3ccccc32)c1 (centres undefined),3%,6%,x,x,13%
COCCNC(=O)c1sc2ncccc2c1-n1c(C)ccc1C,1%,-1%,x,x,-4%
Cc1ccc(NC(=O)Cn2cnc3onc(-c4ccc(F)cc4)c3c2=O)c(Cl)c1,u,-19%,x,x,u
COc1cc(/C=C2\C(=O)NN(c3ccc(C)cc3)C2=O)cc([N+](=O)[O-])c1O,13µM*,u,15%,-13%,-4%
CC(=O)c1cccc(NC(=O)c2c(-c3ccccc3)c(-c3ccccc3)nn(C)c2=O)c1,2%,-4%,x,x,0%
CCC1Cc2c(nc(N)c3c(N)nc(N4CCCCC4)c(C#N)c23)O1 (centres undefined),u,16µM*[quencher],2%,u,15%
CCc1cccc(C)c1NC(=O)CSc1nc2ccccc2nc1Cc1ccccc1,-4%,-2%,x,x,-2%
O=C(Cn1c(=O)nc(-c2ccccc2F)c2cc(Cl)ccc21)Nc1ccccc1C(F)(F)F,u,-6%,x,x,3%
